From PubChem BioAssay
MEKK2 mut-MEK5: MEK5 binding signal on mutant MEKK2 PB1, primary screen, biochemical, multiplex bead flow cytometry, Alexa488-MEK5. Alexa488-MEK5 binding to MEKK2 mutant. percent response, % at 10 µM. 290,000 tested, 0.35% active. AID 1530, 2009; in the data active = percent response above about 24%, passing the limit was not always enough
Beta2AR agonist: beta2AR agonists driving receptor internalization, primary screen, cell-based, FAP fluorogen, flow cytometry. response, % (concentration not given with the values). Am2.2-beta2AR cells. 340,000 tested, 0.43% active;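 active = response above a set limit, near 3 SD of response in nonfluorescent compounds, cut at about 42% in these data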
MEKK3 PB1 HTS: modulators of MEKK3-MEK5 PB1 binding, primary screen, biochemical, wildtype MEKK3, multiplex bead flow cytometry, Alexa488-MEK5; Mitogen-activated protein kinase kinase kinase 3 (Homo sapiens), Q99759; 290,000 tested, 1.4% active; binding response (% of control), % at 10 µM; bead-based flow cytometry, Alexa488-MEK5 binding to MEKK3; actives lie on both sides; 0 = blocked by unlabeled MEK5, 100 = vehicle;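 active = binding response more than 3 SD above or below the average of its plate-row segment, actives on both sides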;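 note: Alexa488 bead fluorescence after subtracting the streptavidin-only scavenger bead signal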
GRK2 inh: compounds blocking aptamer binding on GRK2 – biochemical, human GRK2, bead flow cytometry, HTS, primary screen; Beta-adrenergic receptor kinase 1 (Homo sapiens), P25098; FAM-aptamer displacement from GRK2; inhibition of aptamer binding, % at 10 µM; 330,000 tested, 0.59% active;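 active = inhibition of aptamer binding above 40%, roughly 3 SD of noise, on plates passing a quality check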;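 note: median bead fluorescence of bound FAM aptamer so fluorescent compounds give negative values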
Target sequence (P25098 whole entry, looked up): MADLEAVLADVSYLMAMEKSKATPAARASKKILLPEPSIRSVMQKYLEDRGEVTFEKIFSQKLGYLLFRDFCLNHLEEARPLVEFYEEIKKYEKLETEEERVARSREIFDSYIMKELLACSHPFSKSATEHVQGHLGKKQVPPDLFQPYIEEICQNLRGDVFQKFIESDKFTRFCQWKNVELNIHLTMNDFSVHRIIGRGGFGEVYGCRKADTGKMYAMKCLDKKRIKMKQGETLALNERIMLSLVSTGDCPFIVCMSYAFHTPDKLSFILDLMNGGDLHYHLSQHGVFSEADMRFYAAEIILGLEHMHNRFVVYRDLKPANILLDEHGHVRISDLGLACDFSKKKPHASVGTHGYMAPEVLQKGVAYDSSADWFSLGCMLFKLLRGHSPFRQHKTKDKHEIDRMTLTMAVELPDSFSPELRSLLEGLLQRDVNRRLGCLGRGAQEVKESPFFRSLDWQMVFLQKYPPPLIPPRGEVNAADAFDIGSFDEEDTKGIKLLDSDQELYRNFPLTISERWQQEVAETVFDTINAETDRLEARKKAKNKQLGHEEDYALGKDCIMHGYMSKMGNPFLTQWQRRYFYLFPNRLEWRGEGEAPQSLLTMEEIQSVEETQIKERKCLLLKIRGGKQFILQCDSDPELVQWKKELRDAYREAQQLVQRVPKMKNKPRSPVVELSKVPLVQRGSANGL
MEKK2 WT-MEK5: modulators of MEK5 binding to wildtype MEKK2, primary screen, biochemical, multiplex bead flow cytometry, Alexa488-MEK5. binding response (% of control), % at 10 µM. 290,000 tested, 1.1% active. Alexa488-MEK5 binding to MEKK2 WT; actives lie on both sides. Mitogen-activated protein kinase kinase kinase 2 (Homo sapiens), Q9Y2U5; in the data active = binding response below about 67% or above about 130%
MEKK2wt confirm: modulators of MEK5 binding to wildtype MEKK2, confirmation, biochemical, single concentration, multiplex bead flow cytometry | shares compounds with MEKK3 PB1 HTS | binding response (% of control), % at 10 µM | Alexa488-MEK5 binding to MEKK2 WT; actives lie on both sides | 5,900 tested, 2.4% active; in the data active = binding response below about 16% or above about 210%; inactive = in between
MEKK2mut-MEK5: mutant MEKK2 PB1-MEK5 binding signal retest – biochemical, single concentration, multiplex bead flow cytometry, confirmation; shares compounds with MEKK3 PB1 HTS; Alexa488-MEK5 binding to MEKK2 mutant; percent response, % at 10 µM; 5,900 tested, 2% active; in the data active = percent response mostly above about 71%, no sharp cut-off; inactive = mostly below about 38%;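 note: higher means compound restores mutant binding toward wildtype level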
MEKK3-MEK5 inh: MEKK3 wild-type PB1 binding to MEK5, inhibitors, confirmation, biochemical, bead multiplex flow cytometry, single concentration, wildtype | shares compounds with MEKK3 PB1 HTS | 5,900 tested, 1.8% active | Alexa488-MEK5 binding to MEKK3; stronger effect = lower value | binding response (% of control), % at 10 µM;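 active = binding response below 72% of control, or above a set upper limit, though filed actives all read lower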
A number is an active result; – = inactive; · = no result shown; [ ] = dose if it differs, or a comment. Shown are actives, neighbours in structure and some others; about 2.9% of the full set was active somewhere.

SMILES | MEKK2 mut-MEK5 | Beta2AR agonist | MEKK3 PB1 HTS | GRK2 inh | MEKK2 WT-MEK5 | MEKK2wt confirm | MEKK2mut-MEK5 | MEKK3-MEK5 inh
CCNC(=O)CSc1nnc(-c2ccccc2Br)n1-c1cccc(C(F)(F)F)c1 | – | – | 128 | – | – | – | – | –
CCOC(=O)c1c(CSC(=N)N)n(-c2ccc(C)cc2)c2cc(Br)c(OC(C)=O)cc12 | 70.0 | 45.4 | – | – | 232.0 | 212.0 | – | –
COc1ccccc1-n1c(CNc2c(C)cccc2C)nnc1SCC(=O)N1CCOCC1 | – | – | 122 | – | – | – | – | –
COc1ccc(/C=C/C(=O)OCC(=O)Nc2ccc(N3CCOCC3)cc2)cc1OC | – | – | – | – | – | · | · | ·
COc1ccc(/C=C(/NC(=O)c2ccccc2)C(=O)N/N=C/c2ccncc2)cc1 | – | – | 2.0[inhibitor] | – | 2.0[inhibitor] | – | – | –
CCN1C(=O)[C@@H]2[C@@H](c3ccc(-c4ccc(C(C)=O)cc4)c(OC)c3)N3CCC[C@@]3(C(=O)OC)[C@@H]2C1=O | · | – | · | – | · | · | · | ·
N=c1c2c(ncn1Cc1ccco1)Oc1c(ccc3ccccc13)C2c1ccccc1 (configuration not stated) | – | – | – | – | – | · | · | ·
COCCn1c(=NC(=O)c2cc3ccccc3oc2=O)sc2cc(S(N)(=O)=O)ccc21 | – | – | – | – | – | · | · | ·
COc1ccc(-c2noc(CCC(=O)NC3CCN(Cc4ccccc4)CC3)n2)cc1 | – | – | – | – | – | · | · | ·
Cc1nn(CC(=O)OCCOc2ccc(Br)cc2)c(C)c1[N+](=O)[O-] | – | – | 50[inhibitor] | – | – | – | – | –
O=S(=O)(c1ccccc1C(F)(F)F)N1CCN(CC(O)COc2ccccc2F)CC1 (configuration not stated) | – | – | – | – | – | · | · | ·
c1ccc(COc2ccc(OCCCNC3CCCC3)cc2)cc1 | – | – | – | – | 140.0 | – | – | –
Cc1ccc(N/C=C/c2onc(C)c2[N+](=O)[O-])cc1 | – | – | 37[inhibitor] | – | 33[inhibitor] | – | – | –
O=C(COC(=O)CCNS(=O)(=O)c1ccccc1)NNC(=O)c1ccccc1 | · | – | · | – | · | · | · | ·
CCN(CC)CCCC(C)Nc1c2ccc(Cl)cc2nc2ccc(OC)cc12 (configuration not stated) | – | · | – | · | – | · | · | ·
FC(F)(F)c1cc(-c2ccco2)nc(NCc2cccs2)n1 | – | – | 122 | – | – | – | – | –
c1ccc2c(c1)CCN(c1nc(CN3CCOCC3)nc3sc4c(c13)CCCC4)C2 | – | – | 135 | – | – | – | – | –
COc1ccc(CCN2C(=O)C(Oc3ccccc3C)C2c2ccc3c(c2)OCO3)cc1 (configuration not stated) | – | – | 156.0 | – | – | – | – | –
COCC1CCN(Cc2c(C(=O)N3CCc4ccccc4C3)nc3ccc(Cl)cn23)C1 (configuration not stated) | – | – | – | – | – | · | · | ·
Cc1cccnc1NC(=O)CNC(=O)C1CCCCC1 | · | – | · | – | · | · | · | ·
CCOc1ccccc1CN1CCNC(=O)C1CC(=O)NCCC1=CCCCC1 (configuration not stated) | 24.0 | – | – | – | – | – | – | –
COc1ccc(C[C@H]2CN3C(=NC[C@@H]3Cc3ccc(O)cc3)N2C[C@H](C)NC(=O)c2ccc(C)c(Br)c2)cc1 | 80 | – | – | – | 157 | 4.0[inhibitor] | – | 2.0
CCOc1nc(Nc2ccc(OC)c(Cl)c2)nc(N2CCN(c3ccc(OC)cc3)CC2)n1 | 33 | – | 79[inhibitor] | – | – | – | – | –
O=C(NCC1CCCO1)C(c1cccnc1)N(C(=O)Cc1cccs1)c1ccccc1 (configuration not stated) | – | – | -1.0[inhibitor] | – | -10[inhibitor] | – | – | –
O=C(O)CCC(=O)NCCc1cccc(Cl)c1 | – | – | – | – | – | · | · | ·
SMILES | MEKK2 mut-MEK5 | Beta2AR agonist | MEKK3 PB1 HTS | GRK2 inh | MEKK2 WT-MEK5 | MEKK2wt confirm | MEKK2mut-MEK5 | MEKK3-MEK5 inh
COc1ccccc1CNCC(O)(c1ccc(F)cc1)c1ccc(F)cc1 | – | – | – | – | – | · | · | ·
COc1ccc(NC(=O)CCCNC(=O)c2ccc(Cl)cc2)cc1S(=O)(=O)N1CCCCC1 | · | – | · | · | · | · | · | ·
O=C(NCCc1c[nH]c2ccccc12)C(=O)NCC(c1ccco1)N1CCN(c2ccc(F)cc2)CC1 (configuration not stated) | – | – | 129 | – | – | – | – | –
COc1ccc(/C=C2/Sc3ccc(C(=O)N4CCc5ccccc5C4)cc3NC2=O)cc1 | – | – | – | – | – | · | · | ·
CC(=O)NC1=NN(C(C)=O)C2(CCCC2)S1 | – | – | 132 | – | – | – | – | –
O=C(O)CCN1C(=O)C2C3CC(C2C1=O)C1C(c2ccccc2)c2sc(=O)n(-c4ccccc4)c2SC31 (configuration not stated) | – | – | 129.0 | – | – | – | – | –
Cc1ccccc1C(=O)Nc1ccc(Br)cn1 | – | – | – | – | – | · | · | ·
